Consider 1 compound from PubChem BioAssay AID1159580 (chemical genetic matrix, 2015).

Out of some 5,500 compounds screened, about 2,000 (36%) were called active. Inconclusive results (about 18%) are left out. This is one part of the list. Values without a mark were called inactive. No stated cut-off is given here; in the data, active means normalized growth mostly below about 0.91 (no sharp cut-off); inconclusive means no clear call, values can overlap the other calls; inactive means mostly above about 0.92.

The test can be described thus: chemical genetic growth profiling, strain panel (AID 1159580).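 Further: tested at 20 µM; growth read once vehicle control cultures reached saturation at 30 °C; 1 = growth at the plate median or of vehicle wells; lower values mean less growth of the strain.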 The note with it: S. cerevisiae deletion strains, growth OD.

As for `CC[C@@H](C)[C@H]1O[C@]2(CC[C@@H]1C)C[C@@H]1C[C@@H](C/C=C(\C)[C@@H](O[C@H]3C[C@H](OC)[C@@H](O[C@H]4C[C@H](OC)[C@@H](O)[C@H](C)O4)[C@H](C)O3)[C@@H](C)/C=C/C=C3\CO[C@@H]4[C@H](O)C(C)=C[C@@H](C(=O)O1)[C@]34O)O2`, the normalized growth runs as follows: (locus YAL013W, strain DEP1, hits give low values) 0.732 (active); (locus YAL040C, strain CLN3, hits give low values) 1.01; (locus YCL061C, strain MRC1 (second series), hits give low values) 0.948; (locus YDR363W, strain ESC2, hits give low values) 0.613 (active); (locus YER002W, strain NOP16, hits give low values) 1.02; (locus YNL175C, strain NOP13, hits give low values) 1.01. Besides, the normalized growth was 1.02 (locus YNL197C, strain WHI3, hits give low values); 0.993 (locus YNL224C, strain SQS1, hits give low values); 0.981 (locus YOR083W, strain WHI5 (second series), hits give low values); 0.869 (active) (locus YPL241C, strain CIN2, hits give low values).
